We go through eleven molecules from PubChem BioAssay (NCATS).

Test [1] in a line: NCATS anti-infectives library activity on HEK293 viability as a counter-qHTS vs the C. elegans viability qHTS (AID 1745854). Put shortly:
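HEK293 cells, 1500 per well, exposed 24 hr at 37C in 5% CO2 to compounds in a 1:5 titration, up to 41.7 uM final. Viability read as CellTiter-Glo luminescence after 10 min at room temperature.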
(qHTS replaces the single test concentration by a dilution series.)

Test [2] is described as follows: Primary qHTS for small molecule stabilizers of the endoplasmic reticulum resident proteome: Secreted ER Calcium Modulated Protein (SERCaMP) assay (AID 1508630). Put shortly:
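GLuc-SERCaMP-expressing SH-SY5Y cells, pretreated 16 h with compound, are challenged with thapsigargin to empty ER calcium stores; after 4 h, coelenterazine is added directly to the medium and luminescence is imaged.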

For test [3], the target named is Cytochrome P450 2D6 (Homo sapiens) (UniProt P10635). The test can be described thus: qHTS Assay for Inhibitors and Substrates of Cytochrome P450 2D6 (AID 891).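 Also: luciferin methyl ether substrate demethylated by CYP2D6 with NADPH regeneration; nearly all actives have a fitted effect of over 60% in size.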 Put shortly: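 Human CYP2D6 (5 nM) with 30 uM Luciferin-ME EGE (at Km) in 100 mM KPO4, compound preincubated 10 min, then NADPH regeneration system for 60 min at room temperature. Luciferin read by luminescence; normalized to 1.43 uM quinidine.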

In test [4] the target is Pyruvate kinase PKM (Homo sapiens) (UniProt P14618). As to the kind of experiment: qHTS Assay for Inhibitors of Human Muscle Pyruvate Kinase (AID 958). Conditions: purified human PKM enzyme activity. Put shortly:
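Screening used highly purified human pyruvate kinase M2 under submaximal activity, with PEP at its Km and ADP below Km. After an hour at room temperature, ATP was read by luciferase luminescence.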

Test [5] is described as follows: Confirmation and Secondary Assay for Modulators of Hemoglobin Beta Chain Splicing at IVS2 654 locus (AID 910).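 Also: per-well total GFP intensity by laser scanning cytometry after 2-day treatment.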 Summed up: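 HeLa cells stably carrying EGFP interrupted by mutant beta-globin IVS2-654 intron (CMV-driven) were treated with compound for 2 days at 37C; corrected splicing was scored as total peak GFP intensity per well (488 nm excitation, 500-520 nm emission).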

A short description of test [6]: Confirmation and Secondary Assay for Modulators of Hemoglobin Beta Chain Splicing at IVS2 705 locus (AID 930).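 Also: HeLa cells stably expressing the EGFP-705 splicing reporter; GFP fluorescence per well restored by corrected splicing of the IVS2-705 intron in EGFP; series mostly up to about 46 µM.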 Summed up:
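HeLa IVS2-705 EGFP reporter cells, 500/well, compound 2 d at 37C; correct splicing yields fluorescent EGFP. Control: 500 nM antisense PNA. Read-out: total peak GFP intensity.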

For test [7], the target named is Rap guanine nucleotide exchange factor 3 (Homo sapiens) (UniProt O95398). As to the kind of experiment: Confirmatory qHTS for antagonist of cAMP-regulated guanine nucleotide exchange factor 3 (EPAC1) (AID 1645880). Also: nearly all actives have a fitted effect of over 55% in size. Put shortly: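 Nucleotide exchange uses 100 nM EPAC1, 250 nM RAP1B-BODIPY-GDP and 50 uM GDP, with compounds in a concentration-titration series. After 5 min at room temperature, fluorescence (480 nm ex/540 nm em) is read every 5 min for 30 min. Data are normalized to control ATA and DMSO.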

Test [8] shares this target. The test can be described thus: Confirmatory qHTS for agonist of cAMP-regulated guanine nucleotide exchange factor 3 (EPAC1) (AID 1645881).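 Also: EPAC1 catalysed release of BODIPY-GDP from Rap1B seen as fluorescence loss; nearly all actives have a fitted effect of over 75% in size.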
Test [9] deals with Rap guanine nucleotide exchange factor 4 (Homo sapiens) (UniProt Q8WZA2). As to the kind of experiment: Confirmatory qHTS for agonist of cAMP-regulated guanine nucleotide exchange factor 4 (EPAC2) (AID 1645884).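 Also: nucleotide exchange releases bodipy-GDP from Rap1 and this lowers its fluorescence; nearly all actives have a fitted effect of over 65% in size.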
The target is the same in test [10]. The test can be described thus: Confirmatory qHTS for antagonist of cAMP-regulated guanine nucleotide exchange factor 4 (EPAC2) (AID 1645885). Also: nearly all actives have a fitted effect of over 25% in size.
Test [11] deals with Rap guanine nucleotide exchange factor 3 (Homo sapiens) (UniProt O95398). As to the kind of experiment: Counterscreen qHTS for antagonist of cAMP-regulated guanine nucleotide exchange factor 3 (EPAC1) (AID 1645888).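 Also: fluorescence loss as bound BODIPY-GDP is released from Rap1B.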 Put shortly:
(§1)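 Measured: fluorescence of BODIPY-GDP bound to Rap1B, which falls as exchange proceeds. Conditions include 50 uM competing GDP, 5 and 30 min reads, and a later cAMP challenge for antagonist detection.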
A general note: A counterscreen serves to expose hits that act by an unwanted route or on another target.

Test [12] shares this target. The test can be described thus: Counterscreen qHTS for agonist of cAMP-regulated guanine nucleotide exchange factor 3 (EPAC1) (AID 1645889). Also: nearly all actives have a fitted effect of over 40% in size. Put shortly:
as §1

The target in test [13] is Cytochrome P450 2C19 (Homo sapiens) (UniProt P33261). As to the kind of experiment: qHTS Assay for Inhibitors and Substrates of Cytochrome P450 2C19 (AID 899). Also: nearly all actives have a fitted effect of over 60% in size. Also: potency is read from the fitted curve at half-maximal effect. Summed up:
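NADPH-dependent conversion of Luciferin-H EGE (10uM, at KM) by 5nM enzyme in 50mM KPO4, 60 min at 37C following 10 min compound preincubation. Stopped with luciferin detection buffer; luminescence read after 20 min.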

For test [14], the target named is Pyruvate kinase (Leishmania mexicana) (UniProt Q27686). The test can be described thus: qHTS Validation Assay for Activators of Leishmania Mexicana Pyruvate Kinase (AID 959). Summed up:
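Eight-point qHTS titrations; enzyme 0.2 nM LmPYK (E451W mutant); substrates 0.5 mM PEP, 0.1 mM ADP; 7 mM MgCl2; 1 h room temperature; PKLight luminescence normalized to neutral control.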

A short description of test [15]: qHTS assay for small molecule agonists of the antioxidant response element (ARE) signaling pathway measured by Nrf2-dependant transcriptional activity (AID 720636; active = well fitted curve in the direction sought with a large enough effect in the repeat runs; an effect the other way counts as inactive or inconclusive;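 also: HepG2 cells with an ARE-driven luciferase reporter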). Put shortly:
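Attachment 6 hr at 37 C, then compound versus DMSO vehicle for 16 hr in ARE-luc HepG2 cells (1% dialyzed FBS); luminescence recorded 30 min after ONE-Glo addition at room temperature.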

Test [16] in a line: qHTS Assay for Identification of Small Molecule Antagonists for Thrombopoietin (TPO) Signaling Pathway (AID 918). Also: potency is read from the fitted curve at half-maximal effect; nearly all actives have a fitted effect of over 60% in size. Conditions: TPO-dependent cell signaling reporter, antagonist mode. Summed up:
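Murine Ba/F3 cells stably expressing human TPO receptor and a Glycoprotein IIb promoter–luciferase reporter were IL-3-starved overnight, treated with compounds plus TPO (26 pM final, its EC50) for 24 hrs at 37 C, then read by luminescence.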

Values without a mark were called inactive. Results filed as inconclusive are left out. Entries that show only a call come without a potency. Activity calls are given as the source filed them. Unless noted, calls follow the shape of the dose curve; as a rule, active = well fitted curve in the direction sought with a large enough effect; inconclusive = small, poorly fitted or top-dose-only effect, or another doubt; inactive = no such curve, though single readings can be large; an effect the other way counts as inactive or inconclusive.

Chain of Rap guanine nucleotide exchange factor 3 (Homo sapiens) (O95398 whole entry, looked up): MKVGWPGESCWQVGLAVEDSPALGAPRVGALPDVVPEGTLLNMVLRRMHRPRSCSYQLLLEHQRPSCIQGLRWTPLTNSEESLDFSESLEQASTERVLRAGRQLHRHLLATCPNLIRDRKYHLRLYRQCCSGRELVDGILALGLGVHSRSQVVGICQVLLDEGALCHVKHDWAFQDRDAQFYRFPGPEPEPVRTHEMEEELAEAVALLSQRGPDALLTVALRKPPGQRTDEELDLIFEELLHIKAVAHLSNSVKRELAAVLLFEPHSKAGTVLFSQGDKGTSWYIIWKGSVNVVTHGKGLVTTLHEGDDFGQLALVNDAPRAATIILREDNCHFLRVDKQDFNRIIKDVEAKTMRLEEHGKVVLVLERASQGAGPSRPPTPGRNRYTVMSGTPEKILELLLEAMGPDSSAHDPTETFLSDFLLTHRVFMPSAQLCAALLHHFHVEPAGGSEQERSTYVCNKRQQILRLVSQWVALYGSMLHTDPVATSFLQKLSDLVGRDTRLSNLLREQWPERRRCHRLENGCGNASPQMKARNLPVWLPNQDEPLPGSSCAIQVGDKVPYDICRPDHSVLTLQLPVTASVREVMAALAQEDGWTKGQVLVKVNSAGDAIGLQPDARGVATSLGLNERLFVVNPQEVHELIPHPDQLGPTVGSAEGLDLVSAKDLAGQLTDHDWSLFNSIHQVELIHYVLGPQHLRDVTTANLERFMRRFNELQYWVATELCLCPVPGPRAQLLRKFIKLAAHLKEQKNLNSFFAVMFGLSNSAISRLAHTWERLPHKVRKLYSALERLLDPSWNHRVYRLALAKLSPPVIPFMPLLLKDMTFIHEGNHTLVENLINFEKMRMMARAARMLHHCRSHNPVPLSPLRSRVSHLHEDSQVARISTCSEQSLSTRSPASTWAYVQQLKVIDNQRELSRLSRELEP
Chain of Cytochrome P450 2C19 (Homo sapiens) (P33261 whole entry, looked up): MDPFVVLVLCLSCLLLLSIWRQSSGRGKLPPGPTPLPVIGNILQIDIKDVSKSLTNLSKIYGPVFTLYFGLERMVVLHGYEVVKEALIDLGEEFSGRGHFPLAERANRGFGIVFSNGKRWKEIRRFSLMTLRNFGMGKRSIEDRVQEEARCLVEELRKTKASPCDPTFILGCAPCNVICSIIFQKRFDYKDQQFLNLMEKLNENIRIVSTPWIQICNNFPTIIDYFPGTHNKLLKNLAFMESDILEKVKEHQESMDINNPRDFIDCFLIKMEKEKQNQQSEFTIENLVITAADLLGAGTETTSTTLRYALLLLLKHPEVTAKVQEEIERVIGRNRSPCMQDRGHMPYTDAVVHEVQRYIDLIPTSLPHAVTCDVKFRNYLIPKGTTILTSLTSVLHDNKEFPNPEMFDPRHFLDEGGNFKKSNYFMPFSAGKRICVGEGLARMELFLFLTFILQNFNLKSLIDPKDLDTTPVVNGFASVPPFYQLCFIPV
Chain of Rap guanine nucleotide exchange factor 4 (Homo sapiens) (Q8WZA2 whole entry, looked up): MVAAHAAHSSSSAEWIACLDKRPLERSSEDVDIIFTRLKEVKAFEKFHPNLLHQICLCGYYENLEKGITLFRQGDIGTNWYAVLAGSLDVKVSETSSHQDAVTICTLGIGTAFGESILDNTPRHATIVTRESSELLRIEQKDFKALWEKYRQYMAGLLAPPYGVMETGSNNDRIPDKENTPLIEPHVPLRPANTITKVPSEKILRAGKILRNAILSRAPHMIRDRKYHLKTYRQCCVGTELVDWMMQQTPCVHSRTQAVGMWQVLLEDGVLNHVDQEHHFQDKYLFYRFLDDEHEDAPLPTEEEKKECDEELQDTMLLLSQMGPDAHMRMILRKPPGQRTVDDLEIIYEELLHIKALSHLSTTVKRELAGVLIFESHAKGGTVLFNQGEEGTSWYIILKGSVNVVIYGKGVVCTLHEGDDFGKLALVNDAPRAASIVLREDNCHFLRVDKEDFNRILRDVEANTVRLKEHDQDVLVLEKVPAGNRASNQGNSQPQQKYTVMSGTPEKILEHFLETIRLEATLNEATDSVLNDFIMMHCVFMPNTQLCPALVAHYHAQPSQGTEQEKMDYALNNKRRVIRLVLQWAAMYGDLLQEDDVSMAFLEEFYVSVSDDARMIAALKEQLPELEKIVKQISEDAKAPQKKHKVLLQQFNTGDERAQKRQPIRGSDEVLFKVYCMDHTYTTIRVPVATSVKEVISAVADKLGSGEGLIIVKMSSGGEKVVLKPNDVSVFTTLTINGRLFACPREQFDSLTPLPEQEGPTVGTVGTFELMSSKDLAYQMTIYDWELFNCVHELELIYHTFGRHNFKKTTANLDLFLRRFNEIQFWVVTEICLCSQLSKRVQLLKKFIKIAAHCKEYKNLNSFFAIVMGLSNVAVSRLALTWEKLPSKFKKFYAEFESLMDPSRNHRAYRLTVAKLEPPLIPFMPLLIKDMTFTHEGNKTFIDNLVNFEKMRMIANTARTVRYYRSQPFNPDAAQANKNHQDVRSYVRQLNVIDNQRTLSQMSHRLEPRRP
Chain of Cytochrome P450 2D6 (Homo sapiens) (P10635 whole entry, looked up): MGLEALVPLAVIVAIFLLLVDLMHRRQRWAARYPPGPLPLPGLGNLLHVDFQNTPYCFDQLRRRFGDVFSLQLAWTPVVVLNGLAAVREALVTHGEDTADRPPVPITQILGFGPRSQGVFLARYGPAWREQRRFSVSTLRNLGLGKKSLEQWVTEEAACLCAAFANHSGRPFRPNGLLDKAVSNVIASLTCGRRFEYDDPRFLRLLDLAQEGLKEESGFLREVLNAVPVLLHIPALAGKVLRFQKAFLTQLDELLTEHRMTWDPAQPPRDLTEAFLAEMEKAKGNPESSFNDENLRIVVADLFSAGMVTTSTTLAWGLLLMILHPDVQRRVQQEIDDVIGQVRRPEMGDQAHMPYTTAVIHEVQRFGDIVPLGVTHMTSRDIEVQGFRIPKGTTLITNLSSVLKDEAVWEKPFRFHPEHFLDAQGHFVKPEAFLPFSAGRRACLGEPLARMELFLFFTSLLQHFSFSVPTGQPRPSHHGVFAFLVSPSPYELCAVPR
Chain of Pyruvate kinase PKM (Homo sapiens) (P14618 whole entry, looked up): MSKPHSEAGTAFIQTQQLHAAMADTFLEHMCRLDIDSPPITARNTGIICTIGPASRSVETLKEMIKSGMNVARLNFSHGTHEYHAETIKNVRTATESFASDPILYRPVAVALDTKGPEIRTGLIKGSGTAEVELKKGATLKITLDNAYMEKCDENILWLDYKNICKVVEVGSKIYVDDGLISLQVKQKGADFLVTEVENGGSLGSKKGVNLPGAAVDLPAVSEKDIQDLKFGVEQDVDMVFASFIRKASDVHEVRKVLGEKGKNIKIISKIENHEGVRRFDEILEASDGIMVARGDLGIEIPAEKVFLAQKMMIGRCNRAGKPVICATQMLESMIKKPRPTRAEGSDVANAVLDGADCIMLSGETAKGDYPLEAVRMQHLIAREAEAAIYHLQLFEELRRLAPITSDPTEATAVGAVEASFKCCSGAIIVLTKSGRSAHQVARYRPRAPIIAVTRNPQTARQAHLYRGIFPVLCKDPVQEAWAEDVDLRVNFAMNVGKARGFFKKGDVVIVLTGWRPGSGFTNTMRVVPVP
Chain of Pyruvate kinase (Leishmania mexicana) (Q27686 2-499 E452W): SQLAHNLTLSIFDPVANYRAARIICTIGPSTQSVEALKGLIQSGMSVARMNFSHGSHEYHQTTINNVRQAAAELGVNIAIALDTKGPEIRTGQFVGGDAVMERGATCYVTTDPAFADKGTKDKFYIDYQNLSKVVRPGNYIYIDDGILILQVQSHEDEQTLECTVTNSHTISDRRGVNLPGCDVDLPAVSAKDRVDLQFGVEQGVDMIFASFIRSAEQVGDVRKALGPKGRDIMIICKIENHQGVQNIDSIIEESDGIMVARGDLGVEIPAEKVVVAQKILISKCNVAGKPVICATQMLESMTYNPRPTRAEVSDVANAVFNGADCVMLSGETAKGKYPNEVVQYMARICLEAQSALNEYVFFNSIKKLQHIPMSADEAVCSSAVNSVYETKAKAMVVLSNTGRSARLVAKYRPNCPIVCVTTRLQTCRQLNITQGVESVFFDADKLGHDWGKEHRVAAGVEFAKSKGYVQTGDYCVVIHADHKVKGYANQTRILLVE

Take `CC(C)OC(=O)[C@H](C)N[P@](=O)(OC[C@H]1O[C@@H](n2ccc(=O)[nH]c2=O)[C@](C)(F)[C@@H]1O)Oc1ccccc1`: in test [1], the Potency result is “inactive”.
On the same count and under the same terms, with `CN(C)Cc1ccc(S(=O)(=O)n2ccc(/C=C/C(=O)NO)c2)cc1` the entry was “inactive”.
For the molecule `CC[C@@H](C)[C@H]1O[C@]2(CC[C@@H]1C)C[C@@H]1C[C@@H](C/C=C(\C)[C@@H](O[C@@H]3C[C@H](OC)[C@H](O[C@H]4C[C@H](OC)[C@@H](O)[C@H](C)O4)[C@H](C)O3)[C@@H](C)/C=C/C=C3\CO[C@@H]4[C@@H](O)C(C)=C[C@@H](C(=O)O1)[C@]34O)O2`, in test [2], the Potency result was “inactive”.
For `N=C1Sc2ccccc2C2=NCCCN12`, the Potency result in test [3] is “inactive”. The Potency in test [4] is 7.94 µM (active).
On to `CN1C(=O)CCC1c1cccnc1` (stereo not drawn), for which the result in test [5] and in test [6] was inactive.
Turning to `CN1C2CC(OC(=O)C(CO)c3ccccc3)CC1C1OC12` (stereo not drawn), in test [7], the Potency result was “inactive”. Moreover, the outcome in [8] and in test [11] was inactive. Also, the activation in test [9] was 2.48% [at 17.1 µM]; in [12], 0.0134% [at 30.8 µM]. In test [10], the activity change, negative = inhibition was -4.32% [at 12.7 µM].
As to `NCCC(=O)NCCc1cnc[nH]1`, the Potency result in test [13] is “inactive”.
The same measure, in the same setting: with `CCCC(=O)NCCc1c2n(c3ccc(OC)cc13)Cc1ccccc1-2` the figure was 0.398 µM (active).
For `CCSC(N)=Nc1ccc(C(F)(F)F)cc1`, in [14], the call was inactive.
Take `N[C@H](Cc1ccc(O)c(O)c1)C(=O)O`: the result in [15] was inactive.
Take `NCCCCNS(=O)(=O)c1cccc2c(Cl)cccc12`: the Potency in [16] is 10 µM (active).
